# The supplement of paper PMC9023506
# Where a name gives a salt, the structure may show the parent alone.
# System: Danio rerio larvae (5 dpf)
# Assay: activity during period 15 (no stimuli), difference vs DMSO (percentage points (treated minus DMSO)); higher = more of the behaviour than the DMSO vehicle control
# Conditions: 10 µM; exposure time: 3 h pre-incubation + 3 h imaging
# Experimental: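 5-dpf wild-type zebrafish larvae were imaged in 96-well plates. They were treated with 190 Tocris FDA-approved drugs at 10 µM (1 µl/ml DMSO) for 3 h before and 3 h during imaging at 28.5 °C, 48 larvae per drug. Automated image analysis gave % time moving and optomotor responses. Values are drug group mean minus DMSO vehicle mean (n=844), in percentage points, for 10 behaviours.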
row,SMILES,activity during period 15
1,CCC(=O)O[C@]1(C(=O)SCF)[C@H](C)C[C@H]2[C@@H]3C[C@H](F)C4=CC(=O)C=C[C@]4(C)[C@@]3(F)[C@@H](O)C[C@@]21C [Fluticasone propionate],8.18
2,CC(C)n1c(/C=C/C(O)CC(O)CC(=O)O)c(-c2ccc(F)cc2)c2ccccc21 (stereo not given) [Fluvastatin sodium],5.99
3,Brc1c(NC2=NCCN2)ccc2nccnc12,-19.4
4,Nc1cccc2c1CN(C1CCC(=O)NC1=O)C2=O (stereo not given) [Lenalidomide],4.34
5,Clc1ccc2nsnc2c1NC1=NCCN1 [Tizanidine hydrochloride],-20.8
6,CNS(=O)(=O)Cc1ccc2[nH]cc(CCN(C)C)c2c1 [Sumatriptan succinate],3.89
7,CN1CC[C@@H](NC(=O)Nc2ccc(C#N)cc2)C[C@@H]1c1nc2ccccc2[nH]1,-0.815
8,COc1c(C)c2c(c(O)c1C/C=C(\C)CCC(=O)OCCN1CCOCC1)C(=O)OC2 [Mycophenolate mofetil],-0.943
9,NS(=O)(=O)c1cc(C(=O)O)c(NCc2ccco2)cc1Cl [Furosemide],9.33
10,COc1cc2nc(N3CCN(C(=O)C4COc5ccccc5O4)CC3)nc(N)c2cc1OC (stereo not given) [Doxazosin mesylate],-7.81
11,OC(c1cc(C(F)(F)F)nc2c(C(F)(F)F)cccc12)C1CCCCN1 (stereo not given) [Mefloquine hydrochloride],-1.13
12,C[C@]12CC[C@@H]3c4ccc(O)cc4C[C@@H](CCCCCCCCC[S+]([O-])CCCC(F)(F)C(F)(F)F)[C@H]3[C@@H]1CC[C@@H]2O (stereo not given in full),4.53
13,CC(C)CN(C[C@@H](O)[C@H](Cc1ccccc1)NC(=O)O[C@H]1CO[C@H]2OCC[C@H]21)S(=O)(=O)c1ccc(N)cc1 [Darunavir],11.1
14,CC#C[C@]1(O)CC[C@H]2[C@@H]3CCC4=CC(=O)CCC4=C3[C@@H](c3ccc(N(C)C)cc3)C[C@@]21C [Mifepristone],-2.26
15,COC(c1ccccc1)(c1ccccc1)[C@H](Oc1nc(C)cc(C)n1)C(=O)O [Ambrisentan],-4.72
16,CC(C)(C#N)c1cc(Cn2cncn2)cc(C(C)(C)C#N)c1 [Anastrozole],2.84
17,CC1CNc2c(cccc2S(=O)(=O)N[C@@H](CCCNC(=N)N)C(=O)N2CC[C@@H](C)C[C@@H]2C(=O)O)C1 (stereo not given in full) [Argatroban],-2.33
18,Nc1nc(Cl)nc2c1ncn2[C@@H]1O[C@H](CO)[C@@H](O)[C@@H]1F [Clofarabine],-4.3
19,CC[C@H]1OC(=O)[C@H](C)[C@@H](O[C@H]2C[C@@](C)(OC)[C@@H](O)[C@H](C)O2)[C@H](C)[C@@H](O[C@@H]2O[C@H](C)C[C@H](N(C)C)[C@H]2O)[C@](C)(O)C[C@@H](C)CN(C)[C@H](C)[C@@H](O)[C@]1(C)O [Azithromycin],-17.4
20,Cn1cnc([N+](=O)[O-])c1Sc1ncnc2[nH]cnc12 [Azathioprine],8.85

row,SMILES,activity during period 15
1,Nc1ncn([C@H]2C[C@H](O)[C@@H](CO)O2)c(=O)n1 [Decitabine],1.76
2,Cc1c(-c2ccc(O)cc2)n(Cc2ccc(OCCN3CCCCCC3)cc2)c2ccc(O)cc12 [Bazedoxifene acetate],-15.7
3,CC(c1cc2ccccc2s1)N(O)C(N)=O (stereo not given) [Zileuton],3.35
4,O=C1CCc2cc(OCCCCc3nnnn3C3CCCCC3)ccc2N1 [Cilostazol],3.03
5,Nc1nc2[nH]cc(CCc3ccc(C(=O)N[C@@H](CCC(=O)O)C(=O)O)cc3)c2c(=O)[nH]1 [Pemetrexed],1.39
6,COCCCOc1cc(C[C@@H](C[C@H](N)[C@@H](O)C[C@H](C(=O)NCC(C)(C)C(N)=O)C(C)C)C(C)C)ccc1OC [Aliskiren hemifumarate],-3.61
7,OC(CNCC(O)C1CCc2cc(F)ccc2O1)C1CCc2cc(F)ccc2O1 (stereo not given) [Nebivolol hydrochloride],14
8,COc1ccc(-c2ccc3cc(C(=O)O)ccc3c2)cc1C12CC3CC(CC(C3)C1)C2 [Adapalene],-3.39
9,O=C1CCc2ccc(OCCCCN3CCN(c4cccc(Cl)c4Cl)CC3)cc2N1 [Aripiprazole],4.18
10,COc1cc2ncnc(Nc3ccc(F)c(Cl)c3)c2cc1OCCCN1CCOCC1 [Iressa],-0.986
11,N#C[C@@H]1C[C@@H]2C[C@@H]2N1C(=O)[C@@H](N)C12CC3CC(CC(O)(C3)C1)C2 [Saxagliptin hydrochloride],5.2
12,COC(=O)C1=C(C)NC(C)=C(C(=O)OC(C)C)C1c1cccc2nonc12 (stereo not given) [Isradipine],-12.3
13,CC(C)C(=O)Nc1ccc([N+](=O)[O-])c(C(F)(F)F)c1 [Flutamide],-0.963
14,CC1(C)O[C@@H]2[C@@H](CO[C@@]3(COS(N)(=O)=O)OC(C)(C)O[C@@H]23)O1 [Topiramate],3.85
15,CN1CCN2c3ncccc3Cc3ccccc3C2C1 (stereo not given) [Mirtazapine],4.7
16,COc1ccccc1OCCNCC(O)COc1cccc2[nH]c3ccccc3c12 (stereo not given) [Carvedilol],-6.43
17,C[C@@H](O[C@H]1OCCN(Cc2n[nH]c(=O)[nH]2)[C@H]1c1ccc(F)cc1)c1cc(C(F)(F)F)cc(C(F)(F)F)c1 [Aprepitant],-7.86
18,C[C@H](Cc1cc2c(c(C(N)=O)c1)N(CCCO)CC2)NCCOc1ccccc1OCC(F)(F)F [Silodosin],-7.59
19,CC(C)c1nc(CN(C)C(=O)N[C@H](C(=O)N[C@@H](Cc2ccccc2)C[C@H](O)[C@H](Cc2ccccc2)NC(=O)OCc2cncs2)C(C)C)cs1 [Ritonavir],-8.67
20,CCCCCOC(=O)Nc1nc(=O)n([C@@H]2O[C@H](C)[C@@H](O)[C@H]2O)cc1F [Capecitabine],2.91
